The nature of test [1]: compounds binding Alexa647 anti-His antibody – biochemical, small-molecule microarray, 635 nm fluorescence, artefact control for SMM control protein annotation, primary screen (AID 1128).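 Note: score merges feature fluorescence with signal-to-noise for each printed compound spot.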 To be noted: higher = more signal.
Test [2] deals with Human papillomavirus type 1a E7 protein (residues 1-88). Put plainly: HPV1a E7 small-molecule binders, primary screen, biochemical, small-molecule microarray, residues 1-88, 635 nm (AID 1129). To be noted: small-molecule microarray binding, fluorescence 635 nm; higher = more signal.
Test [3] deals with Focal adhesion kinase 1 (Homo sapiens) (UniProt Q05397). Put plainly: PTK2 protein binding on printed compound slides – biochemical, small-molecule microarray, 635/667 nm fluorescence, BSA, DTT, primary screen (AID 1130).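 Note: composite of spot emission at 667 nm and signal to noise over triplicate slides.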 The conditions noted are these: 635 nm fluorescence, higher = more signal.
Test [4] deals with Fibrinogen (Alexa647-labelled). The experiment in a line: Alexa647-fibrinogen binding to printed small molecules – biochemical, small-molecule microarray, 635/667 nm fluorescence, artefact control for SMM control-protein annotation, profiling panel (AID 1131).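 Note: z-score merges 667 nm fluorescence with per-spot signal-to-noise over triplicate slides.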 The conditions noted are these: fibrinogen-A647 binding fluorescence, higher = more signal.
Test [5] deals with Follistatin (Homo sapiens) (UniProt P19883). The experiment in a line: FST protein binding to printed compounds – biochemical, small-molecule microarray, 635/667 nm fluorescence, primary screen (AID 1132). To be noted: 635 nm fluorescence, higher = more signal.
Test [6] has as its target Fibroblast growth factor 2 (Homo sapiens) (UniProt P09038). The experiment in a line: basic fibroblast growth factor binding to printed compounds – biochemical, small-molecule microarray, 635/667 nm fluorescence, primary screen (AID 1133). To be noted: FGF2, fluorescence 635/667, higher = more signal.
Test [7] is described as follows: JC-1 mitochondrial potential readout, lung cancer cells – cell-based, A549, JC-1 fluorescence, basal, 24 h, 100 nL, profiling panel (AID 1138).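 Note: A549 lung adenocarcinoma cells under basal conditions with no added stimulus; test concentration not given here.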 The conditions noted are these: higher = more signal.
The subject of the next test is Lefty1. The experiment in a line: Lefty1 protein binding to printed compounds – biochemical, small-molecule microarray, 635/667 nm fluorescence, primary screen (AID 1139). To be noted: fluorescence 635/667, higher = more signal.
Test [8] deals with wheat germ agglutinin (Triticum aestivum), Alexa647-labelled. The experiment in a line: Alexa647-WGA lectin binding to printed small molecules – biochemical, small-molecule microarray, 635/667 nm fluorescence, artefact control for SMM control-protein annotation, profiling panel (AID 1140).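 Note: score merges 667 nm feature emission with signal to noise over triplicate slides.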 The conditions noted are these: WGA-A647 binding, 635 nm fluorescence, higher = more signal.

The target in test [9] is Luciferin 4-monooxygenase (Photinus pyralis) (UniProt P08659). Put plainly: inhibition of purified Photinus pyralis luciferase – biochemical, luminescence, purified enzyme, 2006 set, primary screen (AID 1141).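 Note: cell-free assay with purified firefly luciferase at 100 ng per well in PBS; test concentration not given here.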 The conditions noted are these: purified firefly luciferase, SteadyGlo luminescence, 30 min; higher = more signal, called active from +8 up or from −8 down.
The subject of test [10] is Wnt5a (protein binding on small-molecule microarray). Put plainly: small molecules binding Wnt5a protein – biophysical, small-molecule microarray, 635/667 nm fluorescence, primary screen (AID 1142).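 Note: fluorescence read at 667 nm with signal to noise per printed feature.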 To be noted: 635 nm fluorescence, higher = more signal.
A short description of test [11]: ATP-based viability of Huh7 replicon cells – cell-based, CellTiter-Glo luminescence, basal, 48 h, cytotoxicity control for HCV replication inhibitor project, primary screen (AID 1143).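 Note: Huh7 hepatoma cells carrying a hepatitis C replication reporter with no stimulus; test concentration not given here.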 The conditions noted are these: higher = more signal, called active from +8 up or from −8 down.
The nature of test [12]: Pseudomonas biofilm growth suppression – PAO1 strain, BacTiter-Glo luminescence, LB-PBS, primary screen (AID 1144). To be noted: P. aeruginosa PAO1 biofilm, 12 h, higher = more signal.
A short description of test [13]: basal CRE-LacZ reporter activity in PC12 – cell-based, unstimulated, primary screen (AID 1145). The conditions noted are these: no forskolin, luminescence, 4.5 h, higher = more signal, called active from +8 up or from −8 down.
Test [14] can be described thus: forskolin-driven CRE-LacZ activity in PC12 – cell-based, CRE-LacZ reporter, forskolin-stimulated, primary screen (AID 1146).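 Note: PC12 cells with 6xCRE LacZ reporter stimulated by forskolin 10 µM; beta-galactosidase reporter signal reflecting CREB driven transcription.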 To be noted: luminescence, 4.5 h, higher = more signal, called active from +8 up or from −8 down.
Test [15] concerns the target Streptavidin (Streptomyces avidinii) (UniProt P22629). The experiment in a line: compounds binding control protein streptavidin – biophysical, small-molecule microarray, 635/667 nm fluorescence, artefact control for SMM compound annotation, primary screen (AID 1147).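 Note: signal reflects streptavidin binding to arrayed compounds as a control protein.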 To be noted: higher = more signal.
The nature of test [16]: probe aInhba binding on compound microarray – biochemical, small-molecule microarray, 635/667 nm fluorescence, primary screen (AID 1148).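 Note: score merges 667nm spot fluorescence with signal-to-noise for antibody binding to printed compounds.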 To be noted: higher = more signal.
In test [17] the target is Torsin-1A (Homo sapiens) (UniProt O14656). Put plainly: TOR1A wild-type binding on microarray – cell lysate, small-molecule microarray, lysate, 635/667 nm, primary screen (AID 1149). The conditions noted are these: COS7 hTOR1A-WT lysate, 635 nm fluorescence, higher = more signal.
Test [18] shares this target. The experiment in a line: torsin A mutant lysate binding on microarrays – cell lysate, small-molecule microarray, COS7 lysate, 635/667 nm fluorescence, primary screen (AID 1150).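 Note: score pools 667 nm emission and signal to noise measuring lysate protein binding.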 The conditions noted are these: COS7 hTOR1A mutant lysate, 635 nm fluorescence, higher = more signal.
Test [19] relates to Sonic hedgehog protein (Shh). Put plainly: Sonic hedgehog microarray binding compounds – biochemical, small-molecule microarray, 635/667 nm fluorescence, primary screen (AID 1151).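 Note: Shh protein binding to compounds spotted on small-molecule microarray slides; score combines spot fluorescence intensity with signal-to-noise across triplicate slides.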 The conditions noted are these: 635 nm fluorescence, higher = more signal.

Structures are written as SMILES. Calls of active or inactive are those of the source. Unless noted, the rule behind the calls is not given here.

Chain of Luciferin 4-monooxygenase (Photinus pyralis) (P08659 whole entry, looked up): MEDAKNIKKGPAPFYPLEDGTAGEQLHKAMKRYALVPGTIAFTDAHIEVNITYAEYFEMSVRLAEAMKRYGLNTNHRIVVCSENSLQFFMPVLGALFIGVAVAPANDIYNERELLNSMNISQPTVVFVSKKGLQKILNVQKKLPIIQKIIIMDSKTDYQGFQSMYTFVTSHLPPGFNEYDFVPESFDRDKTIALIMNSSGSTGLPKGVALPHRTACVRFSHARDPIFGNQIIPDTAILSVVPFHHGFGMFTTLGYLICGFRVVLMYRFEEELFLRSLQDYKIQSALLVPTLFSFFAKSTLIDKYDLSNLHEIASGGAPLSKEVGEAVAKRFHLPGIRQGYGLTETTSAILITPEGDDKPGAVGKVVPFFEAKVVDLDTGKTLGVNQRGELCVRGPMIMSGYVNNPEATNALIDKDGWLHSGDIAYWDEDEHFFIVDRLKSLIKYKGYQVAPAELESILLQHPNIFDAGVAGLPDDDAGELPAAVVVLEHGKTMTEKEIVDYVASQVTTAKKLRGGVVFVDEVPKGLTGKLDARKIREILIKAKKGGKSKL
Chain of Torsin-1A (Homo sapiens) (O14656 whole entry, looked up): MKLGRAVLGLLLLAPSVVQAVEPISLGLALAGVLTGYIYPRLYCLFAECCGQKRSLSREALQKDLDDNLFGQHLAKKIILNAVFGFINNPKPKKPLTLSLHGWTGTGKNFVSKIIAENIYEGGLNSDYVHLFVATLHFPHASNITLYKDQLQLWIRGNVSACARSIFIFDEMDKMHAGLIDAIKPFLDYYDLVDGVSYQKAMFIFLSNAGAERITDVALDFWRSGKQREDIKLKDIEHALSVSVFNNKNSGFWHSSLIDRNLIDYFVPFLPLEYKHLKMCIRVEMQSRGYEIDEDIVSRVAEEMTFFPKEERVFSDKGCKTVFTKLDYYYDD
Chain of Follistatin (Homo sapiens) (P19883 whole entry, looked up): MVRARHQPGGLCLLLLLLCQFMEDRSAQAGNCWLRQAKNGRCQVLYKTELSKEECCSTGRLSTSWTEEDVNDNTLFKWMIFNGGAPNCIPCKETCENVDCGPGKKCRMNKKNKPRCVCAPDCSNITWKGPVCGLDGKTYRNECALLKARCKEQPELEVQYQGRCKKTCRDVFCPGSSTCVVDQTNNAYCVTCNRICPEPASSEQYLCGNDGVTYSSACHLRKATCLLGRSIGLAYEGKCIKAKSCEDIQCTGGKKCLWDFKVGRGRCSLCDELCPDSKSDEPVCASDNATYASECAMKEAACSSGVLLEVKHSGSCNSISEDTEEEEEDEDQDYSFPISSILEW
Chain of Streptavidin (Streptomyces avidinii) (P22629 whole entry, looked up): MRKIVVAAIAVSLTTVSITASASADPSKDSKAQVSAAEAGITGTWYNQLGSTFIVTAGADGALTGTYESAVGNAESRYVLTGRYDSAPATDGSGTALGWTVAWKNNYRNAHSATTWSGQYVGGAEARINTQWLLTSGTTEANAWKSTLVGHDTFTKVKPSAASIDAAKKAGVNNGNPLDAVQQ
Chain of Fibroblast growth factor 2 (Homo sapiens) (P09038 whole entry, looked up): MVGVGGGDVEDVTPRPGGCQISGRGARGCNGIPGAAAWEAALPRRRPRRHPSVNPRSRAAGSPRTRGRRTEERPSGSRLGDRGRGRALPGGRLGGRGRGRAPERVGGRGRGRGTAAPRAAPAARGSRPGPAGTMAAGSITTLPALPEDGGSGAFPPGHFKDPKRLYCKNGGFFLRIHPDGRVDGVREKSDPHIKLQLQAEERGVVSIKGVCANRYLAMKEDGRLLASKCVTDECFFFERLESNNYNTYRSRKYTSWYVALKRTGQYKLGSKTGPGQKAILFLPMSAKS
Chain of Focal adhesion kinase 1 (Homo sapiens) (Q05397 whole entry, looked up): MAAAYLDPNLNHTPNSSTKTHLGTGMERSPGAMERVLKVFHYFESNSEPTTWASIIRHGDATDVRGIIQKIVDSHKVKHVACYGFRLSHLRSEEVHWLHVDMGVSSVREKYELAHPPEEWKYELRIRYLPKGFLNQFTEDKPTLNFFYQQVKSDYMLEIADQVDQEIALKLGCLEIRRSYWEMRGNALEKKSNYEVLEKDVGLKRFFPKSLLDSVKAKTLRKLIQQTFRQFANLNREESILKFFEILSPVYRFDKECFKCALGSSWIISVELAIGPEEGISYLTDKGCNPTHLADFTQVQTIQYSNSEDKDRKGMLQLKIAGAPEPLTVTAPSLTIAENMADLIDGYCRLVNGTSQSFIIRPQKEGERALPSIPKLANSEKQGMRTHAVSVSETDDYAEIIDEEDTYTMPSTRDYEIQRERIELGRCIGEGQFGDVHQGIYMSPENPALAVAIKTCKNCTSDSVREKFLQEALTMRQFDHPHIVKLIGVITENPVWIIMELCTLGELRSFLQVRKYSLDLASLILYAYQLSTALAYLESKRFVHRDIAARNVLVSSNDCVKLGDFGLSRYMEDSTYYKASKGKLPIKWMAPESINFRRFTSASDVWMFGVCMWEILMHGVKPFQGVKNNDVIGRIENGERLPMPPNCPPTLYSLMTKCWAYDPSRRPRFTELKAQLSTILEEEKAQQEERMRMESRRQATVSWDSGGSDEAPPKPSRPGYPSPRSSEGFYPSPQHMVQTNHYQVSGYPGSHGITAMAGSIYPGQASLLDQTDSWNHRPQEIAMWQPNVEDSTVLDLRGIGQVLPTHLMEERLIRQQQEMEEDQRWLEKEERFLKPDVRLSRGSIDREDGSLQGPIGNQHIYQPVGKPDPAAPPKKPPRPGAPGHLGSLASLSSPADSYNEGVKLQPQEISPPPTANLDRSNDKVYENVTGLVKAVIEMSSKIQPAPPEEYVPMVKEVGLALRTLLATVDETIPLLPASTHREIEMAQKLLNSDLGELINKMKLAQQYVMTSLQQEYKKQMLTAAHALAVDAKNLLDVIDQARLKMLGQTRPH

As to `CON=C1[C@H]2CCn3c(=O)n(-c4ccccc4)c(=O)n3[C@H]2[C@H](O)[C@@H]2O[C@H]12`, the composite z-score in [1] is 1.95; in [2], 0.574; in test [3] it was 0.295; in [4] it was 0.148; in [5] it was 0.743; in test [6] it was 0.986. The composite z-score in the test with Lefty1 is 0.695; in test [8], 0.168; in [10], 0.0275; in test [15], 0.0011; in test [16] it was -0.268; with Torsin-1A (Homo sapiens) [17], 0.144. Moreover, the composite z-score stood at 0.606 with Torsin-1A (Homo sapiens) [18] and 0.435 in [19]. Further, the z-score in test [7] was 0.758; in test [9], -2.49 (inactive); in test [11], 0.653 (inactive); in test [12], -0.633 (inactive); in test [13], 1.55 (inactive); in test [14], 0.236 (inactive).
In the case of `CO[C@@H]1COC(=O)[C@H](CCSC)NC(=O)CC=C[C@@H](C)COC(=O)[C@H](C)NC(=O)CC=C[C@H]1C`, the composite z-score was -0.229 in test [1]; 0.255 in [2]; -0.342 in test [3]; -0.433 in test [4]; 0.96 in test [5]; 1.62 in test [6]. Besides, the composite z-score was 1.2 in the test on Lefty1; -0.543 in [8]; 0.312 in test [10]; -0.793 in test [15]; -0.103 in [16]; 1.49 in the test with Torsin-1A (Homo sapiens) [17]. Further, the results for the composite z-score (in the test with Torsin-1A (Homo sapiens) [18]; in [19]) were 0.152 and 1.46, respectively. The z-score was 0.812 in test [7]; -1.2 (inactive) in test [9]; 0.208 (inactive) in test [11]; 0.0303 (inactive) in test [12]; 1.97 (inactive) in [13]; -0.306 (inactive) in test [14].
Consider `O=C1[C@H]2[C@H]3[C@H](O)[C@H](O)CC(=NO[C@@H]4O[C@H](CO)[C@@H](O)[C@H](O)[C@H]4O)[C@H]3CC[C@H]2C(=O)N1c1cccc(Oc2ccccc2)c1`, for which the composite z-score in [1] amounted to 1.25; in test [2], 0.394; in test [3], 0.199; in [4], 0.574; in test [5], 0.423; in test [6], 0.445. Moreover, the composite z-score is 0.802 with Lefty1; 0.13 in [8]; 0.162 in [10]; 0.528 in test [15]; -0.0846 in [16]; 0.625 in the test with Torsin-1A (Homo sapiens) [17]. Moreover, the composite z-score is 0.367 with Torsin-1A (Homo sapiens) [18] and 1.09 in test [19]. Moreover, the z-score was -0.873 in test [7]; 1.14 (inactive) in [9]; -0.31 (inactive) in [11]; 0.257 (inactive) in [12]; -0.838 (inactive) in test [13]; -0.462 (inactive) in test [14].
`COc1cc(O)c(C(=O)C=Cc2ccc3c(c2)OCO3)c(OC)c1`: the composite z-score in [1] was -0.132; in test [2], -1.44; in [3], 0.0276; in test [4] it was 0.0337; in test [5], 0.4; in test [6], -0.19. In addition, the composite z-score in the test with Lefty1 is 0.707; in test [8] it was 0.393; in test [10], 0.0926; in test [15] it was -0.379; in [16], -0.0332; with Torsin-1A (Homo sapiens) [17], -0.404. Moreover, the figures for the composite z-score (with Torsin-1A (Homo sapiens) [18]; in test [19]) were -0.19 and 0.782, respectively. Further, the z-score in [7] is 0.209; in test [9], -5.1 (inactive); in test [11] it was -2.56 (inactive); in test [12] it was 1.1 (inactive); in [13] it was 0.286 (inactive); in [14], 0.528 (inactive).
With `CC(C)C[C@H](NC(=O)CCC1CC(OC(=O)NCc2cccc3ccccc23)CC2(CCCC(COC(=O)NCc3ccccc3)O2)O1)C(=O)NCC(c1ccccc1)c1ccccc1` (stereo not given in full), the composite z-score in test [1] worked out at 0.231; in test [2], 1.13; in test [3], 0.383; in test [4] it was 0.803; in test [5] it was 0.909; in test [6] it was 1.27. Moreover, the composite z-score is 1.07 in the test with Lefty1; 0.493 in [8]; 0.451 in test [10]; 0.396 in test [15]; -0.0963 in test [16]; 0.317 in the test with Torsin-1A (Homo sapiens) [17]. For the same compound, the composite z-score stood at 0.0582 with Torsin-1A (Homo sapiens) [18] and 0.954 in test [19]. In addition, the z-score in test [7] is 1.09; in test [9], 0.43 (inactive); in [11] it was -0.363 (inactive); in test [12] it was -0.434 (inactive); in test [13], -0.258 (inactive); in test [14], 0.728 (inactive).
